# From PMC4336329 (PLoS ONE, 2015)
# Screen size: about 310,000 compounds; about 14,000 (4.5%) showed an effect of 50% or more. The effect is printed as a negative number. The sample as a whole holds a higher share of strong results than the screen did.
# Target: human ether-à-go-go-related gene (hERG) potassium channel (human, UniProt Q12809)
# Test: primary screen, population patch clamp on CHO cells stably expressing hERG; higher = less effect of the substance
# 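Further: peak tail current of the secondary pulse compared with the same well before compound.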
# Chain of human ether-à-go-go-related gene (hERG) potassium channel (Q12809 whole entry, looked up): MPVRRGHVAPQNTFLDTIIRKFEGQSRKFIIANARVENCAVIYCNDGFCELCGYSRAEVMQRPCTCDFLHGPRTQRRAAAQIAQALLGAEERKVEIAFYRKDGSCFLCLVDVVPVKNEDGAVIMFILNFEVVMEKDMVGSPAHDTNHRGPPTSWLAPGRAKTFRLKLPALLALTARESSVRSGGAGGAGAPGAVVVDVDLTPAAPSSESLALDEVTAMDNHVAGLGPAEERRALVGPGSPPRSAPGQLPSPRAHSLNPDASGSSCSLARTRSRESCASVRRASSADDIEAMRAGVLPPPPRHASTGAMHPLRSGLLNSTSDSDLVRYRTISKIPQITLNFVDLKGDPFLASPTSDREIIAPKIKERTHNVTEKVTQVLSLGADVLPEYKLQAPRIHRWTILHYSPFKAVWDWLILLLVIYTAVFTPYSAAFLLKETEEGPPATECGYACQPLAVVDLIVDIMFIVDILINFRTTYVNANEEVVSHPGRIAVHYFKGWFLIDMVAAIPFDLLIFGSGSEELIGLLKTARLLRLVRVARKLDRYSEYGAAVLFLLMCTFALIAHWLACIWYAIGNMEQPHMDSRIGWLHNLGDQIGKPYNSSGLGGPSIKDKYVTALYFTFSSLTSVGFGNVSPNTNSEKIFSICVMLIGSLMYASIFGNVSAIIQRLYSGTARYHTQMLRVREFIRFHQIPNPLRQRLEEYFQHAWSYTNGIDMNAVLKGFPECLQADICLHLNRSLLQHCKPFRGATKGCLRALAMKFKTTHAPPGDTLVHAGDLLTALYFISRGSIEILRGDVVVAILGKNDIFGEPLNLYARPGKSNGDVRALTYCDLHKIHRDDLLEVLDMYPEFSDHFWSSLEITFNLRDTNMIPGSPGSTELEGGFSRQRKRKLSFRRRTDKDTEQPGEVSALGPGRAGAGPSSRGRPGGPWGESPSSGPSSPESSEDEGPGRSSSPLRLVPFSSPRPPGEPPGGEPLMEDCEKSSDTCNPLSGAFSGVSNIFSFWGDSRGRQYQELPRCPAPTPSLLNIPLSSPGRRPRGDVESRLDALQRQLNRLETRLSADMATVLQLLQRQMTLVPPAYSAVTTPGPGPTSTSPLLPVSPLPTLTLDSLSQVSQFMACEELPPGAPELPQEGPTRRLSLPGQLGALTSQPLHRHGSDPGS
row,SMILES,"hERG current change (%, negative = inhibition) at 10uM [%]"
1,Cc1cc2cc(CN(Cc3cccs3)C(=S)NCc3ccco3)c(=O)[nH]c2cc1C,-13.9
2,CC(=O)N1CCCc2cc(S(=O)(=O)N(CC(C)C)CC(C)C)ccc21,-50.4
3,Cc1nn(CC(O)Cn2c3c(c4ccccc42)CCN(C)C3=O)c(C)c1Br (stereo not shown),-17.5
4,CCOC(=O)C1CCN(CCC(=O)Nc2cc(C)ccc2C)CC1,-10.7
5,CCN(Cc1ccc(OC)c(F)c1)C(=O)c1cc2ccccc2o1,-24.7
6,O=[N+]([O-])c1cccc(N(CC2CO2)S(=O)(=O)c2ccccc2)c1 (stereo not shown),-5.4
7,Cc1ccc(C(=O)N2CCN(Cc3nc4sc5c(c4c(=O)[nH]3)CCCC5)CC2)cc1,-76
8,CCOC(=O)c1cc(NC(=O)N(CC)CC)c(C)nc1C,5.59
9,COc1ccc(S(N)(=O)=O)cc1C(=O)NCC(C)(C)N1CCOCC1,8.36
10,COc1cc(OC)nc(Oc2ccccc2C(=O)Oc2ccc(Cl)cc2)n1,-21.6
11,O=C(O)c1cccc(NS(=O)(=O)c2ccc(Oc3ccc(S(=O)(=O)Nc4cccc(C(=O)O)c4)cc3)cc2)c1,20.3
12,O=C(CCNC(=O)c1ccc([N+](=O)[O-])cc1)Nc1cccc(S(=O)(=O)N2CCCCCC2)c1,-75.1
13,Cc1cc(-n2nc3ccccc3n2)c(O)c([N+](=O)[O-])c1,6.11
14,COc1ccc2cc(-c3[nH]ncc3CN3CCCC3c3nonc3C)ccc2c1 (stereo not shown),0.998
15,COc1ccc(-c2cnn3c4c(c(C)nc23)CCN4C2CCCC2)cc1OC,2.7
16,CC1(c2nnc(Cc3ccccc3)o2)CC(c2ccccc2)=NO1 (stereo not shown),-18
17,CC(C)N(Cc1nccn1C)C(=O)c1cc(COc2ccc(F)cc2Cl)on1,0.188
18,Fc1ccccc1NC(=S)N(CCN1CCCCCC1)Cc1cccs1,-53
19,COc1cccc(CNC(=O)C2=C(C)C(=O)OC23CCC(C)CC3)c1 (stereo not shown),-5.65
20,Cc1ccc(-n2c(SCC(=O)N3CC(=O)Nc4ccccc43)nc3ccccc3c2=O)cc1,-1.05
21,CN1CCc2c(sc(NC(=O)C3CCN(S(=O)(=O)c4cccs4)CC3)c2C(N)=O)C1.Cl,-30.8
22,CNC(=O)c1ccsc1NC(=O)c1ccc(Cl)s1,-0.512

row,SMILES,"hERG current change (%, negative = inhibition) at 10uM [%]"
1,CC1Cc2nc(SCC(=O)NCc3ccco3)n(-c3ccccc3)c(=O)c2S1 (stereo not shown),-33.5
2,Cn1cnnc1SCc1ccccc1[N+](=O)[O-],13.7
3,CCOC(=O)C1=C(N)OC2=C(C(=O)CCC2)C1c1cccs1 (stereo not shown),1.13
4,CNC(=S)Nc1cccc(S(=O)(=O)NC2=NCCC2)c1,-7.6
5,COc1ccc(-n2c(=O)c(CCC(=O)N(C)Cc3cccs3)nc3ccccc32)cc1,-38.7
6,CCN1CCN(C(c2cccc(OC)c2)c2sc3nc(C)nn3c2O)CC1 (stereo not shown),19.7
7,Cc1ccc(Cn2c(=O)c3ccccc3n3c(CCC(=O)O)nnc23)cc1,10.9
8,Cn1ncc(C(=O)Nc2ccc(OC(F)(F)F)cc2)c1-n1cccc1,-81.3
9,O=C(/C=C/c1ccc(F)cc1)N1CCN(c2ncccn2)CC1,12.1
10,CC(C)CCNC(=O)c1ccc(NC(=O)C2=CSCCO2)cc1,4.36
11,O=C(OCC(=O)N1CCCC1=O)c1ncc(Cl)c(Cl)c1Cl,0.304
12,CO[C@@]1(NC(=O)C2SC(=C(C(N)=O)C(=O)O)S2)C(=O)N2C(C(=O)O)=C(CSc3nnnn3C)CS[C@@H]21 (stereo partly shown),13.6
13,C#CCNC(=O)C1=C[C@H](c2ccc(C(F)(F)F)cc2)C[C@H](OCCCCO)O1,-6.12
14,Cc1ccsc1C(=O)OCC(=O)NC1CCCC1,13
15,O=C(Nc1ccnn1C1CCN(C/C=C/c2ccccc2)CC1)C1CCCC1,-73
16,CCC(C)c1ccc(NC(=S)N2CCCC2)cc1 (stereo not shown),1.86
17,NC1=NC(=O)/C(=C\c2ccco2)S1,19.2
18,CCN(CC)CCCN=C1N[C@@H](c2ccccc2)C(C(=O)OC)=C(C)N1CC,14.6
19,CCN(CC)CCNCc1cc(Cl)c(OCC(=O)Nc2ccccc2)c(OC)c1.Cl,-62.5
20,Cc1ccc(-n2cc(CN(C)CCc3cn[nH]c3)c(-c3cccc(C)c3)n2)cc1,-68
21,Cc1cn(C(=O)c2cccc(Br)c2)c(C)n1,15
22,O=C(Nc1ccccc1Cc1ccccc1)c1ccccc1F,-4.48

row,SMILES,"hERG current change (%, negative = inhibition) at 10uM [%]"
1,Cc1cccc2[nH]c(CN(C)Cc3nc(CC4CC4)no3)nc12,-11.8
2,COc1cccc(NC(=O)CN(C)CC(=O)c2c(N)n(Cc3ccccc3)c(=O)n(C)c2=O)c1,-8.12
3,CCCc1ccc2oc(C(=O)N(C)Cc3cnccn3)c(C)c2c1,-10.9
4,COc1ccc(N2CCN(C(=O)CCS(=O)(=O)c3cccc4nsnc34)CC2)cc1,-23.9
5,C=CCSc1nsc(NC(=O)Nc2ccc(F)cc2)n1,22.1
6,Cc1ccc(NC(=O)COC(=O)CSCC(=O)Nc2cc(C)on2)c(C)c1,-17.9
7,CCC(Oc1ccccc1)C(=O)NC1CCCCCC1 (stereo not shown),-0.406
8,CCOC(=O)N1CCN(CCC(=O)Nc2ccc(OC(F)(F)F)cc2)CC1,-63.3
9,COc1ccc(CC(=O)Nc2ccc(F)c(Cl)c2)cc1S(=O)(=O)N1CCOCC1,-46.1
10,Cn1ncc(Br)c1NC(=O)Nc1ccc(OC(F)(F)F)cc1,8.82
11,Cc1cc(N2CCN(c3ccccc3)CC2)nc(N)n1.Cl,-42.9
12,CCC1=NN(C(=O)Cc2ccccc2)C(O)(c2ccncc2)C1 (stereo not shown),28.9
13,Cc1ccc(C(=O)Nc2cccnc2)cc1Cl,4.54
14,CC(C(=O)OCC(=O)c1ccccc1)N1C(=O)C2C3CCC(C3)C2C1=O (stereo not shown),10.5
15,O=C(CN(Cc1ccc(F)cc1)C(=O)c1ccco1)NCc1ccc(F)cc1,-40.9
16,COC(=O)c1cc(S(=O)(=O)NCC2CCN(Cc3ccc(Cl)cc3)CC2)c[nH]1,-71.2
17,COc1ccc(NS(=O)(=O)c2cccc(C(=O)NCC(c3ccc(OC)cc3)N3CCCC3)c2)cc1 (stereo not shown),-46.7
18,O=C(c1ccc([N+](=O)[O-])cc1)N1CCc2ccccc2C1,-44.7
19,Cc1ccc(Cn2c(N3CCN(C)CC3)nc3c2c(=O)[nH]c(=O)n3C)cc1,-14.9
20,CCOC(=O)C1(CCc2ccccc2)CCN(Cc2cccc3c2OCO3)CC1,-75
